Measurements taken from PubChem BioAssay AID1159580 (chemical genetic matrix, 2015).
Several values for one entry are separate records, joined by “and”; a condition that tells them apart may be missing. Equal entries are not always repeated. In all, about 5,500 compounds went through this assay and about 2,000 (36%) were called active. Not shown: some 18% with an inconclusive outcome. No stated cut-off is given here; in the data, active means normalized growth mostly below about 0.91 (no sharp cut-off); inconclusive means no clear call, values can overlap the other calls; inactive means mostly above about 0.92. The list shows a part of the results.

Test: chemical genetic growth profiling, strain panel (AID 1159580);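 further: tested at 20 µM; growth read once vehicle control cultures reached saturation at 30 °C; 1 = growth at the plate median or of vehicle wells; lower values mean less growth of the strain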
Conditions: growth OD

Measured: normalized growth

CN(C)CCCN1c2ccccc2CCc2ccccc21
inactive: S. cerevisiae deletion strains, locus YJR075W, strain HOC1, active compounds read low 0.97 | S. cerevisiae deletion strains, locus YKL009W, strain mrt4, active compounds read low 0.992 | S. cerevisiae deletion strains, locus YKL068W, active compounds read low 0.992 | S. cerevisiae deletion strains, locus YKL085W, strain MDH1 (second series), active compounds read low 0.987 | S. cerevisiae deletion strains, locus YKL085W, strain MDH1, active compounds read low 0.987 | S. cerevisiae deletion strains, locus YKL160W, strain elf1, active compounds read low 1 | S. cerevisiae deletion strains, locus YKR001C, strain vps1, active compounds read low 0.988 | S. cerevisiae deletion strains, locus YKR026C, strain gcn3, active compounds read low 1.01 | S. cerevisiae deletion strains, locus YKR091W, strain srl3, active compounds read low 1.01 | S. cerevisiae deletion strains, locus YLL001W, strain dnm1, active compounds read low 0.994 | S. cerevisiae deletion strains, locus YLL026W, active compounds read low 0.999 | S. cerevisiae deletion strains, locus YLL041C, strain sdh2, active compounds read low 1.01 | S. cerevisiae deletion strains, locus YLR027C, strain aat2, active compounds read low 1 | S. cerevisiae deletion strains, locus YLR039C, strain RIC1, active compounds read low 1.15 | S. cerevisiae deletion strains, locus YLR058C, strain SHM2, active compounds read low 1 | S. cerevisiae deletion strains, locus YLR102C, strain apc9, active compounds read low 0.984 | S. cerevisiae deletion strains, locus YLR113W, strain HOG1, active compounds read low 1.01 | S. cerevisiae deletion strains, locus YLR221C, strain rsa3, active compounds read low 0.98 | S. cerevisiae deletion strains, locus YLR258W, strain gsy2, active compounds read low 0.989 | S. cerevisiae deletion strains, locus YLR262C, strain YPT6 (second series), active compounds read low 1.04 | S. cerevisiae deletion strains, locus YLR262C, strain YPT6, active compounds read low 1.25 | S. cerevisiae deletion strains, locus YLR268W, strain sec22, active compounds read low 0.994 | S. cerevisiae deletion strains, locus YLR320W, strain mms22, active compounds read low 0.991 | S. cerevisiae deletion strains, locus YLR330W, strain CHS5, active compounds read low 1.01 | S. cerevisiae deletion strains, locus YLR342W, strain FKS1 (second series), active compounds read low 0.997 | S. cerevisiae deletion strains, locus YLR342W, strain FKS1, active compounds read low 1 | S. cerevisiae deletion strains, locus YLR357W, strain rsc2, active compounds read low 1.01 | S. cerevisiae deletion strains, locus YLR370C, strain arc18, active compounds read low 1.01 | S. cerevisiae deletion strains, locus YLR371W, strain rom2, active compounds read low 0.987 | S. cerevisiae deletion strains, locus YLR384C, strain iki3, active compounds read low 1.01 | S. cerevisiae deletion strains, locus YLR418C, strain cdc73, active compounds read low 0.956 | S. cerevisiae deletion strains, locus YML016C, strain PPZ1, active compounds read low 1.01 | S. cerevisiae deletion strains, locus YML032C, strain rad52, active compounds read low 0.996 | S. cerevisiae deletion strains, locus YML120C, strain ndi1, active compounds read low 0.992 | S. cerevisiae deletion strains, locus YML124C, strain tub3, active compounds read low 0.996 | S. cerevisiae deletion strains, locus YMR058W, strain fet3, active compounds read low 1.01 | S. cerevisiae deletion strains, locus YMR078C, strain ctf18, active compounds read low 0.985 | S. cerevisiae deletion strains, locus YMR125W, strain sto1, active compounds read low 1.01 | S. cerevisiae deletion strains, locus YMR129W, active compounds read low 1 | S. cerevisiae deletion strains, locus YMR205C, strain PFK2, active compounds read low 0.998 | S. cerevisiae deletion strains, locus YMR223W, strain ubp8, active compounds read low 0.962 | S. cerevisiae deletion strains, locus YMR231W, strain pep5, active compounds read low 0.998 | S. cerevisiae deletion strains, locus YMR263W, strain SAP30, active compounds read low 1 | S. cerevisiae deletion strains, locus YMR307W, strain GAS1, active compounds read low 1.09 and 0.988 | S. cerevisiae deletion strains, locus YNL067W, strain RPL9B, active compounds read low 1 | S. cerevisiae deletion strains, locus YNL071W, strain lat1, active compounds read low 1 | S. cerevisiae deletion strains, locus YNL128W, strain TEP1, active compounds read low 1 | S. cerevisiae deletion strains, locus YNL153C, strain GIM3, active compounds read low 1.01 | S. cerevisiae deletion strains, locus YNL175C, strain NOP13, active compounds read low 1 | S. cerevisiae deletion strains, locus YNL183C, strain NPR1, active compounds read low 0.942 | S. cerevisiae deletion strains, locus YNL197C, strain WHI3, active compounds read low 1 | S. cerevisiae deletion strains, locus YNL209W, strain ssb2, active compounds read low 1.03 | S. cerevisiae deletion strains, locus YNL224C, strain SQS1, active compounds read low 1.05 | S. cerevisiae deletion strains, locus YNL233W, strain BNI4, active compounds read low 1.01 | S. cerevisiae deletion strains, locus YNL248C, strain rpa49, active compounds read low 0.988 | S. cerevisiae deletion strains, locus YNL250W, strain rad50, active compounds read low 0.987 | S. cerevisiae deletion strains, locus YNL271C, strain bni1, active compounds read low 0.993 | S. cerevisiae deletion strains, locus YNL298W, strain CLA4, active compounds read low 1 | S. cerevisiae deletion strains, locus YNL307C, strain MCK1, active compounds read low 0.982 | S. cerevisiae deletion strains, locus YNL322C, strain KRE1 (second series), active compounds read low 0.997 | S. cerevisiae deletion strains, locus YNL322C, strain KRE1, active compounds read low 1 and 0.979 | S. cerevisiae deletion strains, locus YNR049C, strain mso1, active compounds read low 1.03 | S. cerevisiae deletion strains, locus YNR052C, strain pop2, active compounds read low 0.978 | S. cerevisiae deletion strains, locus YOL006C, strain TOP1, active compounds read low 0.946 | S. cerevisiae deletion strains, locus YOL012C, strain htz1 0.613 | S. cerevisiae deletion strains, locus YOL147C, strain pex11, active compounds read low 0.994 | S. cerevisiae deletion strains, locus YOR001W, strain rrp6, active compounds read low 1 | S. cerevisiae deletion strains, locus YOR061W, strain CKA2, active compounds read low 1.01 | S. cerevisiae deletion strains, locus YOR069W, strain VPS5, active compounds read low 1 | S. cerevisiae deletion strains, locus YOR070C, strain gyp1, active compounds read low 1 | S. cerevisiae deletion strains, locus YOR080W, strain dia2, active compounds read low 0.995 | S. cerevisiae deletion strains, locus YOR083W, strain WHI5 (second series), active compounds read low 1.07 | S. cerevisiae deletion strains, locus YOR083W, strain WHI5, active compounds read low 0.995 | S. cerevisiae deletion strains, locus YOR106W, strain vam3, active compounds read low 0.997 | S. cerevisiae deletion strains, locus YOR136W, strain idh2, active compounds read low 0.999 | S. cerevisiae deletion strains, locus YOR144C, strain elg1, active compounds read low 0.992 | S. cerevisiae deletion strains, locus YOR184W, strain ser1, active compounds read low 1.02 | S. cerevisiae deletion strains, locus YOR231W, strain MKK1, active compounds read low 0.975 | S. cerevisiae deletion strains, locus YOR265W, strain rbl2, active compounds read low 1.01 | S. cerevisiae deletion strains, locus YOR270C, strain vph1, active compounds read low 0.932 | S. cerevisiae deletion strains, locus YOR290C, strain snf2, active compounds read low 1 | S. cerevisiae deletion strains, locus YOR316C, strain cot1, active compounds read low 0.993 | S. cerevisiae deletion strains, locus YPL051W, strain arl3, active compounds read low 0.992 | S. cerevisiae deletion strains, locus YPL055C, strain LGE1, active compounds read low 0.99 and 0.992 | S. cerevisiae deletion strains, locus YPL078C, strain atp4, active compounds read low 1.01 | S. cerevisiae deletion strains, locus YPL106C, strain sse1, active compounds read low 0.996 | S. cerevisiae deletion strains, locus YPL240C, strain hsp82, active compounds read low 1 | S. cerevisiae deletion strains, locus YPL241C, strain CIN2, active compounds read low 1.01 | S. cerevisiae deletion strains, locus YPL256C, strain CLN2, active compounds read low 0.972 | S. cerevisiae deletion strains, locus YPR119W, strain clb2, active compounds read low 0.99 | S. cerevisiae deletion strains, locus YPR141C, strain kar3, active compounds read low 0.993 | S. cerevisiae deletion strains, locus YPR163C, strain tif3, active compounds read low 0.982 | S. cerevisiae deletion strains, locus YPR167C, strain met16, active compounds read low 0.989 | S. cerevisiae deletion strains, strain wtn01, active compounds read low 0.988 | S. cerevisiae strains, strain wild type, active compounds read low 1.01
